In one experiment the target is Albumin (Bos taurus) (UniProt P02769). Kind of experiment: compounds binding labelled BSA control protein – biochemical, small-molecule microarray, Alexa647 label, 635/667 nm fluorescence, artefact control for SMM control protein annotation, profiling panel (AID 1118).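 Note: score merges 667 nm emission intensity and signal-to-noise per printed compound spot.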 The settings on record: BSA-A647 binding, fluorescence 635 nm, higher = more signal.
A short description of experiment [1]: probe aXIP binding to arrayed compounds – biochemical, NeuroSMM set, 635/667 nm fluorescence, primary screen (AID 1119).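 Note: probe is the protein aXip251-270 applied at 1 µg/mL to compound-printed slides; binding of probe to printed compounds measured as 667 nm fluorescence plus signal to noise.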 The settings on record: small-molecule microarray, higher = more signal, called active from +8 up or from −8 down.
A short description of experiment [2]: probe aNOTCH3 binding on compound microarray – biochemical, small-molecule microarray, 635/667 nm fluorescence, primary screen (AID 1120).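 Note: probe is a biotin-tagged antibody raised against NOTCH3 rather than NOTCH3 protein; score merges spot fluorescence near 667 nm with spot signal to noise.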 The settings on record: higher = more signal.
A short description of experiment [3]: probe aNOTCH2 binding on compound microarray – biochemical, small-molecule microarray, 635/667 nm fluorescence, primary screen (AID 1121).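 Note: score merges feature fluorescence read at 667 nm with its signal to noise.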 The settings on record: higher = more signal.
Experiment [4] addresses Carbonic anhydrase 2 (Homo sapiens) (UniProt P00918). In words: compounds binding carbonic anhydrase 2 – biochemical, small-molecule microarray, Alexa647-labelled CAII, profiling panel (AID 1122). Particulars: CAII-A647 binding fluorescence, higher = more signal.
The nature of experiment [5]: COS7 lysate on small-molecule microarray, probe aHis, 635 nm (AID 1123).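 Note: z-score combines 667nm fluorescence intensity with signal-to-noise per printed compound spot.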 The settings on record: COS7 cell lysate, fluorescence, higher = more signal.
A short description of experiment [6]: probe aLAP1 signal on lysate-treated microarray – cell lysate, small-molecule microarray, COS7 lysate, primary screen (AID 1124).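 Note: lysate comes from COS7 cells expressing LAP1 and is applied at 0.3 µg/mL; score merges spot fluorescence near 667 nm with signal-to-noise over triplicate slides.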 Particulars: probe aLAP1, fluorescence, higher = more signal.
Another experiment deals with Sam68 (KHDRBS1). Kind of experiment: compounds binding KHDRBS1 protein – biochemical, small-molecule microarray, 635 nm fluorescence, primary screen (AID 1125).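 Note: score merges 667 nm channel intensity with signal to noise over triplicate slides.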 The settings on record: higher = more signal.
Experiment [7] concerns Chordin-like protein 2 (CHRDL2). In words: compounds binding chordin-like 2 – biochemical, small-molecule microarray, 635 nm fluorescence, primary screen (AID 1126).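 Note: printed compound slides probed with Chrdl2 protein at 4 µg/mL for 1 h at 4 C; score merges 667 nm emission intensity with signal to noise over three replicate slides.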 Particulars: fluorescence 635 nm, higher = more signal.
In experiment [8] the target is Concanavalin-A (Canavalia ensiformis) (UniProt P02866). In words: compounds binding concanavalin A lectin – biochemical, small-molecule microarray, Alexa647 label, 635 nm, artefact control for SMM control protein annotation, primary screen (AID 1127).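 Note: z combines 667 nm emission intensity with signal-to-noise across three replicate slides.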 Particulars: ConA-A647 binding fluorescence, higher = more signal.
Experiment [9] in a line: compounds binding Alexa647 anti-His antibody – biochemical, small-molecule microarray, 635 nm fluorescence, artefact control for SMM control protein annotation, primary screen (AID 1128).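 Note: score merges feature fluorescence with signal-to-noise for each printed compound spot.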 The settings on record: higher = more signal.
Experiment [10] has as its system Human papillomavirus type 1a E7 protein (residues 1-88). In words: HPV1a E7 small-molecule binders, primary screen, biochemical, small-molecule microarray, residues 1-88, 635 nm (AID 1129). The settings on record: small-molecule microarray binding, fluorescence 635 nm; higher = more signal.
The target in experiment [11] is Focal adhesion kinase 1 (Homo sapiens) (UniProt Q05397). In words: PTK2 protein binding on printed compound slides – biochemical, small-molecule microarray, 635/667 nm fluorescence, BSA, DTT, primary screen (AID 1130).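 Note: composite of spot emission at 667 nm and signal to noise over triplicate slides.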 The settings on record: 635 nm fluorescence, higher = more signal.
The test system of experiment [12] is Fibrinogen (Alexa647-labelled). Kind of experiment: Alexa647-fibrinogen binding to printed small molecules – biochemical, small-molecule microarray, 635/667 nm fluorescence, artefact control for SMM control-protein annotation, profiling panel (AID 1131).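 Note: z-score merges 667 nm fluorescence with per-spot signal-to-noise over triplicate slides.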 The settings on record: fibrinogen-A647 binding fluorescence, higher = more signal.
For experiment [13], the target named is Follistatin (Homo sapiens) (UniProt P19883). Kind of experiment: FST protein binding to printed compounds – biochemical, small-molecule microarray, 635/667 nm fluorescence, primary screen (AID 1132). The settings on record: 635 nm fluorescence, higher = more signal.
The target in experiment [14] is Fibroblast growth factor 2 (Homo sapiens) (UniProt P09038). In words: basic fibroblast growth factor binding to printed compounds – biochemical, small-molecule microarray, 635/667 nm fluorescence, primary screen (AID 1133). Particulars: FGF2, fluorescence 635/667, higher = more signal.
A short description of experiment [15]: JC-1 mitochondrial potential readout, lung cancer cells – cell-based, A549, JC-1 fluorescence, basal, 24 h, 100 nL, profiling panel (AID 1138).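 Note: A549 lung adenocarcinoma cells under basal conditions with no added stimulus; test concentration not given here.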 The settings on record: higher = more signal.
A further experiment relates to Lefty1. In words: Lefty1 protein binding to printed compounds – biochemical, small-molecule microarray, 635/667 nm fluorescence, primary screen (AID 1139). Particulars: fluorescence 635/667, higher = more signal.
Experiment [16] concerns wheat germ agglutinin (Triticum aestivum), Alexa647-labelled. In words: Alexa647-WGA lectin binding to printed small molecules – biochemical, small-molecule microarray, 635/667 nm fluorescence, artefact control for SMM control-protein annotation, profiling panel (AID 1140).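 Note: score merges 667 nm feature emission with signal to noise over triplicate slides.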 The settings on record: WGA-A647 binding, 635 nm fluorescence, higher = more signal.
Experiment [17] concerns the target Luciferin 4-monooxygenase (Photinus pyralis) (UniProt P08659). In words: inhibition of purified Photinus pyralis luciferase – biochemical, luminescence, purified enzyme, 2006 set, primary screen (AID 1141).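 Note: cell-free assay with purified firefly luciferase at 100 ng per well in PBS; test concentration not given here.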 Particulars: purified firefly luciferase, SteadyGlo luminescence, 30 min; higher = more signal, called active from +8 up or from −8 down.

The source made the active and inactive calls.

Drawing on PubChem BioAssay, this text covers composite z-score, composite Z-score and z-score for five molecules.

Chain of Concanavalin-A (Canavalia ensiformis) (P02866 whole entry, looked up): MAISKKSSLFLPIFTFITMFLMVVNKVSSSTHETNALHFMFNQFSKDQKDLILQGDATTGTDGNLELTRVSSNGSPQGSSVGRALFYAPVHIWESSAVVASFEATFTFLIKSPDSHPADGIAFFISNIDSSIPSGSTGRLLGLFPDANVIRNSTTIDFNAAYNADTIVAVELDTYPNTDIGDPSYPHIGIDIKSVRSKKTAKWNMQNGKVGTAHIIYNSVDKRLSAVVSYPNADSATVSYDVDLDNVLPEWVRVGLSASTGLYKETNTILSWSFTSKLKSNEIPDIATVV
Chain of Luciferin 4-monooxygenase (Photinus pyralis) (P08659 whole entry, looked up): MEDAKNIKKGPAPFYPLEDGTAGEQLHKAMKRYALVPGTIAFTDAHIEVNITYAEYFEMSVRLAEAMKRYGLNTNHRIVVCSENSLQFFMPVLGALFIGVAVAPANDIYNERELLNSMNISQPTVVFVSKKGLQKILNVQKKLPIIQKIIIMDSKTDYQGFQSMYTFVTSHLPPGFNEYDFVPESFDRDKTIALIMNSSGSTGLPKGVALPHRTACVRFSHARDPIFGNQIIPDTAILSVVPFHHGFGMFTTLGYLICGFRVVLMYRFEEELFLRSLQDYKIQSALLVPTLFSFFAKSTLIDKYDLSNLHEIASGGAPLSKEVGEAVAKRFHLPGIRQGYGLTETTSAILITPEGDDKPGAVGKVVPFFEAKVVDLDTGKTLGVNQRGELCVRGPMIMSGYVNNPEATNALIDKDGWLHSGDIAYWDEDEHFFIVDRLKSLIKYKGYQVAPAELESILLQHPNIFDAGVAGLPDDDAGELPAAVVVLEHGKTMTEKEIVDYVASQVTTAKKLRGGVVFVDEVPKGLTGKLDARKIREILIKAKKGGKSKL
Chain of Albumin (Bos taurus) (P02769 whole entry, looked up): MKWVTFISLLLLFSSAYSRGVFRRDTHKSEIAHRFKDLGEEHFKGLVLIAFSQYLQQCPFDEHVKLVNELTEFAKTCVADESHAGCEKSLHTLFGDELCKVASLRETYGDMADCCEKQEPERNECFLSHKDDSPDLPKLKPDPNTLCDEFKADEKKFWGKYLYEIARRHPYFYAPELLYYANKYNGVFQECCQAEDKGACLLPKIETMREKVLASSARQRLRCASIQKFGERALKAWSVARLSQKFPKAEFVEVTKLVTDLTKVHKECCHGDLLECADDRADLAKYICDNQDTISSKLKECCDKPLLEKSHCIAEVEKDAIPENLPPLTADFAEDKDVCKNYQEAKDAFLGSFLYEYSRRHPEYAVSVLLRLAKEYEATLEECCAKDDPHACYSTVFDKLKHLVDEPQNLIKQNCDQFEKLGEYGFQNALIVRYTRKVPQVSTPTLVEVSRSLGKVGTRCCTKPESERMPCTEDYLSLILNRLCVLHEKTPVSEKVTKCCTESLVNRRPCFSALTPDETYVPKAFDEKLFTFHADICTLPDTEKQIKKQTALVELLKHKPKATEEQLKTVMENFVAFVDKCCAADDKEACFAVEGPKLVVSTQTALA
Chain of Follistatin (Homo sapiens) (P19883 whole entry, looked up): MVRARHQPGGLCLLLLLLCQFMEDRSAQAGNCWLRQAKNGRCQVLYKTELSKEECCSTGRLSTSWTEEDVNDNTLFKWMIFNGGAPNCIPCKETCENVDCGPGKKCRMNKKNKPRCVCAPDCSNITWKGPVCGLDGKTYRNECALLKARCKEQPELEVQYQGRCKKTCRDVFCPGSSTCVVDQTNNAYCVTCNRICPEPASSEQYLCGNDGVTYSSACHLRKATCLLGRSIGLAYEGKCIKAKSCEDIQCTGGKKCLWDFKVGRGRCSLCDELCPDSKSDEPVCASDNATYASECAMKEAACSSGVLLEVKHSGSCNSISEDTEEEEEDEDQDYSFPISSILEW
Chain of Focal adhesion kinase 1 (Homo sapiens) (Q05397 whole entry, looked up): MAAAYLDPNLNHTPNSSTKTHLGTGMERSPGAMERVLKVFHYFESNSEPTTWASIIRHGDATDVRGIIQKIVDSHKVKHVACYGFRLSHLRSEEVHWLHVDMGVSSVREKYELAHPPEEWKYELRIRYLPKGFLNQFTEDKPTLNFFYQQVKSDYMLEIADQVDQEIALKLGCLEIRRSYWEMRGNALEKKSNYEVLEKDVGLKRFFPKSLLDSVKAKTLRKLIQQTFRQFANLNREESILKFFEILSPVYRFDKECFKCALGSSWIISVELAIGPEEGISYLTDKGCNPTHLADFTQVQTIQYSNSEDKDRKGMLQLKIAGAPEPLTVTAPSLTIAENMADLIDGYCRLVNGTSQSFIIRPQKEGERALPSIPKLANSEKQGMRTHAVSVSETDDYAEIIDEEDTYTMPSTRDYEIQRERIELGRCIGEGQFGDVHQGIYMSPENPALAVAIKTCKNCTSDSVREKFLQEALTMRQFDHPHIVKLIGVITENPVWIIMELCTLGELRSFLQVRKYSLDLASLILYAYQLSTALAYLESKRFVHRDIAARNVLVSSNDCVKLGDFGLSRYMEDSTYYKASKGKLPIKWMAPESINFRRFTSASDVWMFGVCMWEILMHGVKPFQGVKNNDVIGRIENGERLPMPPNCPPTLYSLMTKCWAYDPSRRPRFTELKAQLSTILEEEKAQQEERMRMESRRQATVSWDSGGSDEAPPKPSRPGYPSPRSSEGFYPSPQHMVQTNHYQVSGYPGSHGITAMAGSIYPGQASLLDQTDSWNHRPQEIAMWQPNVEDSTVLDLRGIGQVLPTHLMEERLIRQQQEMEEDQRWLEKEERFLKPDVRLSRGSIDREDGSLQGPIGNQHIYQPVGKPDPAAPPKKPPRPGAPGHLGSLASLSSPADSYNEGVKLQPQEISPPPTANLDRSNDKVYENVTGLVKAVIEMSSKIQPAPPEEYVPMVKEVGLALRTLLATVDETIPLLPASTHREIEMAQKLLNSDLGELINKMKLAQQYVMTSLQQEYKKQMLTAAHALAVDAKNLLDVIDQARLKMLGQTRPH
Chain of Fibroblast growth factor 2 (Homo sapiens) (P09038 whole entry, looked up): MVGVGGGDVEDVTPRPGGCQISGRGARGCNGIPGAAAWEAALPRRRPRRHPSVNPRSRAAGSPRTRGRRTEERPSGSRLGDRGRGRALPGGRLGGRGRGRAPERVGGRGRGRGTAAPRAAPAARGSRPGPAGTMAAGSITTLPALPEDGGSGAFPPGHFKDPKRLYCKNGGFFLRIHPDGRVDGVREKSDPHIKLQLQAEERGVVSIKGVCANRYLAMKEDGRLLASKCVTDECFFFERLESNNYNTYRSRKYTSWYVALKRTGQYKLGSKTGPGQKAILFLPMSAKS

Regarding `Cn1cccc1C(O)C1C=CC2C(=O)NC(=O)C2N1Nc1ccccn1` (stereo not given), the composite z-score in the experiment with Albumin (Bos taurus) is 0.809; in experiment [2], -0.0166; in [3] it was -0.171; in experiment [4] it was 0.914; in experiment [5], -0.318; in experiment [6] it was 0.503. For the same molecule, the composite z-score is -1.45 in the experiment with Sam68 (KHDRBS1); 0.148 in [7]; -0.0954 in experiment [8]; 0.195 in experiment [9]; -0.789 in experiment [10]; -0.35 in experiment [11]. Moreover, the composite z-score in [12] was -0.0084; in experiment [13], 0.776; in [14], 0.126; in the experiment with Lefty1, 0.097; in experiment [16], 1.03. The composite Z-score in [1] was 0.0019 (inactive). The z-score in [15] was -1.96; in [17], -1.41 (inactive).

As for `CCCC[C@@H]1C[C@H]1[C@@H](NS(=O)(=O)c1cccc2cccnc12)c1ccc(-c2ccccc2)cc1`, the composite z-score with Albumin (Bos taurus) is 0.41; in [2], 0.106; in experiment [3], -0.0817; in experiment [4], 0.529; in [5] it was 0.92; in [6], -0.222. Further, the composite z-score is -0.0217 in the experiment on Sam68 (KHDRBS1); -1 in experiment [7]; 0.119 in [8]; 0.983 in [9]; 1.08 in experiment [10]; 0.479 in experiment [11]. Further, the composite z-score is -0.809 in experiment [12]; 0.0634 in experiment [13]; -1.06 in [14]; -0.805 with Lefty1; 0.366 in [16]. Also, the composite Z-score in [1] is -0.325 (inactive). Moreover, the z-score in experiment [15] was 0.164; in [17] it was 0.633 (inactive).

As for `C=CCOC(=O)[C@H]1[C@@H]2C(=O)O[C@@H](c3ccccc3)[C@@H](c3ccccc3)N2[C@@H](c2ccc(OCCOC(=O)[C@H]3C[C@H]4C(=O)N[C@@H](Cc5ccccc5)C(=O)N4[C@H]3c3ccc(O)cc3)cc2)[C@]12C(=O)Nc1ccccc12`, the composite z-score with Albumin (Bos taurus) is -0.757; in experiment [2], -0.0932; in experiment [3], -0.131; in experiment [4] it was 0.553; in experiment [5] it was 1.71; in experiment [6], 0.832. The composite z-score was 1.31 in the experiment with Sam68 (KHDRBS1); 1.38 in [7]; 1.16 in experiment [8]; 2.22 in [9]; 1.13 in [10]; 1.23 in experiment [11]. Also, the composite z-score in experiment [12] is 0.51; in [13], 1.46; in experiment [14] it was 1.67; in the experiment on Lefty1, 1.46; in experiment [16], 0.654. Further, in experiment [1], the composite Z-score was 0.89 (inactive). Further, the values for the z-score in experiment [15] and in experiment [17] were -1.58 and -2.01 (inactive), respectively.

With `CO[C@H]1COC(=O)[C@@H]2CCCN2C(=O)[C@@H](C)COC(=O)CC=C[C@@H]1C`, the composite z-score was -0.414 with Albumin (Bos taurus); -0.0647 in [2]; -0.0907 in [3]; -0.329 in [4]; -0.641 in experiment [5]; 0.359 in experiment [6]. In addition, the composite z-score with Sam68 (KHDRBS1) was 0.474; in [7], 1.4; in experiment [8] it was 0.75; in experiment [9], 1.42; in experiment [10] it was -0.217; in experiment [11] it was -0.114. The composite z-score in experiment [12] was 0.112; in experiment [13], 1.02; in experiment [14] it was 1.46; in the experiment with Lefty1, 0.898; in experiment [16] it was -0.114. Further, the composite Z-score in experiment [1] was -0.275 (inactive). Also, the z-score in [15] was -0.409; in experiment [17], 1.29 (inactive).

For the molecule `CCCNC(=O)[C@@H]1c2ccccc2C(=O)N(c2ccc(C)cn2)[C@H]1c1ccc(CO)cc1`, the composite z-score with Albumin (Bos taurus) is 0.206; in experiment [2], -0.305; in experiment [3], -0.109; in experiment [4], 0.769; in [5], -0.018; in experiment [6], -0.514. In addition, the composite z-score is -0.646 in the experiment on Sam68 (KHDRBS1); -0.382 in experiment [7]; -0.984 in [8]; 0.63 in [9]; -0.38 in [10]; 0.14 in experiment [11]. Besides, the composite z-score is -0.367 in experiment [12]; 0.316 in experiment [13]; 0.398 in [14]; -0.981 with Lefty1; -0.273 in [16]. Besides, in experiment [1], the composite Z-score is -0.207 (inactive). In addition, the z-score was -0.307 in experiment [15] and 0.544 (inactive) in experiment [17].
